Common to all, as to details: mRNA level, 48 h; actives raise or lower the signal
Read-out in assay [1]: Insulin Like Growth Factor 1 (IGF1), IGF1 (gene 3479)
Nature of the assay: LTEA_HepaRG_IGF1: Life Technologies and Expression Analysis (LTEA) Assay for Insulin Like Growth Factor 1 (IGF1) using HepaRG (AID 2283506). Summed up:
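Using human HepaRG liver cells, IGF1 transcript induction or suppression is measured 48 h after dosing across eight concentrations capped at 100 uM. Values derive from bidirectional concentration-response fitting with DMSO as baseline.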

Read-out in assay [2]: Intercellular Adhesion Molecule 1 (ICAM1), ICAM1 (gene 3383)
Nature of the assay: LTEA_HepaRG_ICAM1: Life Technologies and Expression Analysis (LTEA) Assay for Intercellular Adhesion Molecule 1 (ICAM1) using HepaRG (AID 2283507). Summed up: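 Differentiated HepaRG cells in serum-free induction medium were exposed in duplicate for 48 h to eight half-log concentrations up to 100 uM in 0.5% DMSO. Transcript levels were measured by qRT-PCR normalized to ACTB, GAPDH and POLR2A; bidirectional fits relative to DMSO.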

Read-out in assay [3]: Insulin-like growth factor-binding protein 1 (IGFBP1), IGFBP1 (gene 3484)
Nature of the assay: LTEA_HepaRG_IGFBP1: Life Technologies and Expression Analysis (LTEA) Assay for Insulin-like growth factor-binding protein 1 (IGFBP1) using HepaRG (AID 2283508). Summed up:
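Differentiated human HepaRG cells in serum-free induction medium were exposed in duplicate for 48 h to eight concentrations, top 100 uM with half-log dilutions, in 0.5% DMSO. Transcript levels came from qRT-PCR normalised to ACTB, GAPDH and POLR2A, fitted bidirectionally against DMSO.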

Read-out in assay [4]: Interleukin 6 (IL6), IL6 (gene 3569)
Description: LTEA_HepaRG_IL6: Life Technologies and Expression Analysis (LTEA) Assay for Interleukin 6 (IL6) using HepaRG (AID 2283509). Summed up: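 HepaRG, ~100,000 cells/well, 48 h pre-culture; serum-free induction medium; cmpd 8-pt half-log from 100 uM, 0.5% DMSO, duplicate, 48 h. Lysis in RLT, TaqMan qRT-PCR; gain or loss vs DMSO.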

Read-out in assay [5]: Interleukin 6 Receptor (IL6R), IL6R (gene 3570)
Nature of the assay: LTEA_HepaRG_IL6R: Life Technologies and Expression Analysis (LTEA) Assay for Interleukin 6 Receptor (IL6R) using HepaRG (AID 2283510).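 For AC50: TaqMan qRT-PCR signal normalized to ACTB GAPDH and POLR2A housekeeping genes.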 Summed up:
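Concentration-response in human liver HepaRG cells: eight concentrations from 100 uM downward by half-logs, 48 h exposure, 0.5% DMSO vehicle. IL6R mRNA change measured by qRT-PCR and fitted in both directions relative to vehicle.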

Read-out in assay [6]: Potassium channel subfamily K member 1 (KCNK1), KCNK1 (gene 3775)
Description: LTEA_HepaRG_KCNK1: Life Technologies and Expression Analysis (LTEA) Assay for Potassium channel subfamily K member 1 (KCNK1) using HepaRG (AID 2283511). Summed up:
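Gain or loss of KCNK1 mRNA is the read-out, quantified by qRT-PCR against three housekeeping genes after 48 h chemical treatment of human HepaRG liver cells. Concentrations ran from 100 uM downward in half-log steps, vehicle 0.5% DMSO.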

Read-out in assay [7]: Keratin 19 (KRT19), KRT19 (gene 3880)
Description: LTEA_HepaRG_KRT19: Life Technologies and Expression Analysis (LTEA) Assay for Keratin 19 (KRT19) using HepaRG (AID 2283512). Summed up:
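Differentiated human HepaRG cells, plated 48 h, were exposed in duplicate for 48 h in serum-free induction medium to eight half-log concentrations up to 100 uM in 0.5% DMSO. KRT19 mRNA was quantified by qRT-PCR, normalized to ACTB, GAPDH and POLR2A, and fitted bidirectionally versus DMSO.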

Read-out in assay [8]: JUN Transcription Factor, JUN (gene 3725)
Description: LTEA_HepaRG_JUN: Life Technologies and Expression Analysis (LTEA) Assay for JUN Transcription Factor using HepaRG (AID 2283513). The method, boiled down:
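Human HepaRG liver cells receive test chemicals in 0.5% DMSO for 48 h across an eight-point range topping at 100 uM. Expression changes in JUN are scored in both directions against the DMSO vehicle.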

Read-out in assay [9]: Lipase C (LIPC), LIPC (gene 3990)
Description: LTEA_HepaRG_LIPC: Life Technologies and Expression Analysis (LTEA) Assay for Lipase C (LIPC) using HepaRG (AID 2283514). The method, boiled down:
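Read-out is LIPC transcript level by TaqMan qRT-PCR, normalized to three housekeeping genes, after 48 h chemical treatment of human HepaRG liver cells. Curves span eight concentrations topping at 100 uM; activity in either direction scored relative to 0.5% DMSO.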

Read-out in assay [10]: Lipoprotein lipase (LPL), LPL (gene 4023)
Nature of the assay: LTEA_HepaRG_LPL: Life Technologies and Expression Analysis (LTEA) Assay for Lipoprotein lipase (LPL) using HepaRG (AID 2283515). Summed up: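 Read-out is LPL transcript level by qRT-PCR, normalized to three housekeeping genes and fitted bidirectionally against the DMSO control. Human HepaRG cells received chemicals for 48 h at up to 100 uM.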

Activity calls are given as the source filed them. Rule for the calls: active = hit-call score of the fitted dose curve at least 0.9, where 1 is the maximum; inactive = score below 0.9.

For `O=C(NC(=O)c1c(F)cccc1F)Nc1cc(Cl)c(OC(F)(F)C(F)F)c(Cl)c1`, the outcome in assay [1], in [2], in [3], in [4], in assay [5] and in [6] was inactive. For the same compound, the compound was called inactive in assay [7], in assay [8] and in [10]. Besides, the half-maximal activity concentration (AC50) in assay [9] is 50 µM (active).

On to `C=CC(N)=O`, for which the result in assay [1], in assay [2], in assay [3], in assay [4], in [5] and in [6] was inactive. The compound was classed as inactive in assay [7], in assay [8], in assay [9] and in [10].

Take `Cc1cc(O)ccc1Cl`: the compound was called inactive in [1], in [2], in assay [3], in assay [4], in assay [5] and in assay [7]. The compound was classed as inactive in assay [8], in [9] and in assay [10].

In the case of `Oc1ccc(C(c2ccc(O)cc2)(C(F)(F)F)C(F)(F)F)cc1`, the result in assay [1], in assay [2], in [7] and in assay [9] was inactive. The AC50 was 75.9 µM (active) in assay [3]; 91.8 µM (active) in assay [4]; 89.2 µM (active) in assay [5]; 92.4 µM (active) in assay [8]; 79.3 µM (active) in [10].

For `Clc1ccc(C(c2ccccc2Cl)C(Cl)(Cl)Cl)cc1` (stereo not drawn), the AC50 in [1] was 31.3 µM (active); in [7], 20.4 µM (active); in assay [9] it was 84.4 µM (active); in assay [10], 89.7 µM (active). The compound was called inactive in [2], in [3], in assay [4], in assay [5], in assay [6] and in assay [8].

For the compound `ClC1=C(Cl)[C@]2(Cl)[C@@H]3[C@H]4C[C@H]([C@@H]5O[C@H]45)[C@@H]3[C@@]1(Cl)C2(Cl)Cl`, the AC50 in assay [1] was 5.52 µM (active); in [2], 9.92 µM (active); in assay [5], 9.92 µM (active); in assay [9], 50 µM (active). Moreover, the outcome in [3], in assay [4], in assay [6], in [7], in assay [8] and in [10] was inactive.

As for `O=C(N[C@H]1CN2CCC1CC2)c1cc2ccoc2cn1`, the result in assay [1], in assay [2], in assay [3], in assay [4], in assay [5] and in assay [6] was inactive. In addition, the result in assay [7], in [8], in [9] and in assay [10] was inactive.

On to `NS(=O)(=O)C(F)(F)C(F)(F)C(F)(F)C(F)(F)C(F)(F)C(F)(F)C(F)(F)C(F)(F)F`, for which the AC50 in assay [1] was 22.3 µM (active); in assay [3], 21.6 µM (active); in [4], 38.9 µM (active); in [5], 30.2 µM (active); in assay [7], 23.4 µM (active); in [8] it was 37.2 µM (active). Further, the AC50 in [9] is 15.8 µM (active); in [10], 70.8 µM (active). Further, the compound was classed as inactive in assay [2] and in assay [6].

`CCOP(=S)(OCC)SCSC(C)(C)C`: the result in [1], in [2], in [3], in [4], in [5] and in assay [6] was inactive. Moreover, the result in assay [7], in [8], in [9] and in assay [10] was inactive.

Turning to `CCOC(=O)C(O)(c1ccc(Cl)cc1)c1ccc(Cl)cc1`, the outcome in [1], in assay [2], in assay [3], in assay [4], in assay [5] and in assay [6] was inactive. Also, the result in assay [7], in assay [8] and in assay [9] was inactive. The AC50 in [10] is 9.14 µM (active).

Consider `O=S(=O)(O)C(F)(F)C(F)(F)C(F)(F)C(F)(F)F`, for which the outcome in assay [1], in assay [2], in assay [3], in assay [4], in assay [5] and in [7] was inactive. The compound was called inactive in assay [8], in [9] and in [10].

As to `Nn1cnnc1`, the result in assay [1], in assay [2], in assay [3], in [4], in assay [5] and in [7] was inactive. Besides, the result in [8], in [9] and in assay [10] was inactive.

As to `CCC(C)(c1ccc(O)cc1)c1ccc(O)cc1`, the compound was called inactive in [1], in [2], in assay [3], in assay [4], in [5] and in assay [6]. Also, the call in [7], in assay [8], in assay [9] and in assay [10] was inactive.

`Cc1ccc(O)c(C)c1`: the outcome in assay [1], in [2], in assay [3], in assay [4], in [5] and in assay [6] was inactive. Further, the call in assay [7], in assay [8], in assay [9] and in [10] was inactive.

As to `CN(C)c1nc(=O)n(C2CCCCC2)c(=O)n1C`, the compound was called inactive in assay [1], in assay [3], in [4], in assay [5], in assay [7] and in assay [8]. In addition, the compound was classed as inactive in assay [10]. The AC50 in assay [2] was 5.44 µM (active); in assay [9] it was 12 µM (active).

On to `CC1=C2C[C@H]3[C@@H](CC=C4C[C@@H](O)CC[C@@]43C)[C@@H]2CC[C@]12O[C@@H]1C[C@H](C)CN[C@H]1[C@H]2C`, for which the compound was classed as inactive in assay [1], in assay [2], in [3], in assay [4], in [5] and in assay [7]. In addition, the compound was called inactive in [8], in assay [9] and in assay [10].

`Cc1cc2c3c(c1)C(c1ccccc1)=N[C@@H](NC(=O)c1ccncc1)C(=O)N3CC2`: the AC50 in assay [1] was 39.3 µM (active); in assay [8], 50 µM (active); in [9], 34.9 µM (active); in assay [10], 21.1 µM (active). Moreover, the outcome in [2], in [3], in [4], in assay [5], in [6] and in [7] was inactive.

Regarding `CO/C=C(/C(=O)OC)c1ccccc1COc1cccc(C(F)(F)F)n1`, the AC50 in assay [1] is 5.31 µM (active); in assay [2], 8.33 µM (active); in [3], 8.19 µM (active); in [4] it was 9.02 µM (active); in assay [6], 27.8 µM (active); in [7] it was 12.4 µM (active). The AC50 in [8] was 50 µM (active); in assay [9], 22.6 µM (active); in [10] it was 9.42 µM (active). Also, in [5], the outcome was inactive.

For the compound `CCSC(=O)N(CC)C1CCCCC1`, the result in assay [1], in assay [2], in [3], in [4], in assay [5] and in assay [7] was inactive. For the same compound, the compound was classed as inactive in assay [8], in assay [9] and in [10].

Usually AC50 stands for the midpoint of the concentration-response curve, whichever way the signal moves.
